Measured values reported in ChEMBL document CHEMBL2218924, “A broad activity screen in support of a chemogenomic map for kinase signalling research and drug discovery” (Biochem J, 2013).

Columns and labels:
[1] = molecular target: T1, Ephrin type-A receptor 3 (Homo sapiens) (UniProt P29320); details: at 10 µM
T1 sequence (whole entry): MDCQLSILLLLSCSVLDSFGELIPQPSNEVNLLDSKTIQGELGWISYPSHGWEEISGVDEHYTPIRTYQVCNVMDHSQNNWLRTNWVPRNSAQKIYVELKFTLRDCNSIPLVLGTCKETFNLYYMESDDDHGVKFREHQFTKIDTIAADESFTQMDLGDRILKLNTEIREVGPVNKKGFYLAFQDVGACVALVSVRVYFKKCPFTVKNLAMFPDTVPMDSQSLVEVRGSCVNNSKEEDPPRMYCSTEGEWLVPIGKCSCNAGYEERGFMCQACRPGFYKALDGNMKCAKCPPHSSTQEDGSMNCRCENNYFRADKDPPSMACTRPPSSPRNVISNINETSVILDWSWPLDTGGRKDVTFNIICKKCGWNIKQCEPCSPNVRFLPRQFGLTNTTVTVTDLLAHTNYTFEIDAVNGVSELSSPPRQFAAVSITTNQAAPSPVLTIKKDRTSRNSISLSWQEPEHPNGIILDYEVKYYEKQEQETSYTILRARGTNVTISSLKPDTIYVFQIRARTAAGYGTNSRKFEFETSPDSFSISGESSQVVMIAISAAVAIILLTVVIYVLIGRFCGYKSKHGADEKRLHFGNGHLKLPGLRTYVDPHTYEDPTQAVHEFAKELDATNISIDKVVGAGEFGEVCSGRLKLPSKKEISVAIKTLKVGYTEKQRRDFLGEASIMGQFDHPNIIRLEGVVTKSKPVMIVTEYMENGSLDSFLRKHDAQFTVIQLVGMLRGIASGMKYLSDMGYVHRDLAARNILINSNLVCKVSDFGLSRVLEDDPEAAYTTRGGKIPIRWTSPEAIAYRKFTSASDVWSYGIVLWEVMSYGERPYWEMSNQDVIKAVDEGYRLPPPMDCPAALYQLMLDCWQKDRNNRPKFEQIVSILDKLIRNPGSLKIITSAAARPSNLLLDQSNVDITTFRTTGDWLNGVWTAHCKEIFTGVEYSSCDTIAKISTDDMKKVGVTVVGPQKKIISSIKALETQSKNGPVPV

[2] = molecular target: Ephrin type-A receptor 7 (Homo sapiens) (UniProt Q15375); details: at 1 µM
Ephrin type-A receptor 7 (Homo sapiens), sequence (Q15375 28-998 limits assumed): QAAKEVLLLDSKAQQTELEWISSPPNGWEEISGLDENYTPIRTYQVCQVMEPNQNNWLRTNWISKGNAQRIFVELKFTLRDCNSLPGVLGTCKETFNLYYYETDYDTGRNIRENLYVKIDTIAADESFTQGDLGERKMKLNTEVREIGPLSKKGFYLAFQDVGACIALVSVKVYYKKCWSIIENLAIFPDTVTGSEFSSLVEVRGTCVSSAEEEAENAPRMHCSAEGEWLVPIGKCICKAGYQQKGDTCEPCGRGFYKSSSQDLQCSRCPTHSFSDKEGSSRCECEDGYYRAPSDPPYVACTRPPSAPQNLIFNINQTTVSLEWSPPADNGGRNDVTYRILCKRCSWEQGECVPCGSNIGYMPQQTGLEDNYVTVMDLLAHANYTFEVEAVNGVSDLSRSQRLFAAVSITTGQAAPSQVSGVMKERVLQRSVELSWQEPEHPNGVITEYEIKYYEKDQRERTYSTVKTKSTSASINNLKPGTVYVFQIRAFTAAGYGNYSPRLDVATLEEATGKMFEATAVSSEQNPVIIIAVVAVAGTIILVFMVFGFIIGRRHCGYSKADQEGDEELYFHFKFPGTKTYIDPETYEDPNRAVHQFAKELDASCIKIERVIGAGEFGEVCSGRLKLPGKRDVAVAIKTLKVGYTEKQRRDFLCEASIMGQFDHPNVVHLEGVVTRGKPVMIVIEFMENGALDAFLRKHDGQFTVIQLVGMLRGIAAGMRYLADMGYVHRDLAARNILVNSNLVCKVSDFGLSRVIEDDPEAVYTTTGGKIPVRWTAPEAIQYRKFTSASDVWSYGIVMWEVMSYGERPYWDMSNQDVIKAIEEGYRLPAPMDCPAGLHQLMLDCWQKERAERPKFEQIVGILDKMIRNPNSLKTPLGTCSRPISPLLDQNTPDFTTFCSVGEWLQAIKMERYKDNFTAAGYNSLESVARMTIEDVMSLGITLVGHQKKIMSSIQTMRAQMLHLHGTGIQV

[3] = molecular target: Ephrin type-A receptor 7 (Homo sapiens) (UniProt Q15375); details: at 10 µM
[4] = molecular target: T2, Ephrin type-A receptor 8 (Homo sapiens) (UniProt P29322); details: at 1 µM
T2 sequence (whole entry): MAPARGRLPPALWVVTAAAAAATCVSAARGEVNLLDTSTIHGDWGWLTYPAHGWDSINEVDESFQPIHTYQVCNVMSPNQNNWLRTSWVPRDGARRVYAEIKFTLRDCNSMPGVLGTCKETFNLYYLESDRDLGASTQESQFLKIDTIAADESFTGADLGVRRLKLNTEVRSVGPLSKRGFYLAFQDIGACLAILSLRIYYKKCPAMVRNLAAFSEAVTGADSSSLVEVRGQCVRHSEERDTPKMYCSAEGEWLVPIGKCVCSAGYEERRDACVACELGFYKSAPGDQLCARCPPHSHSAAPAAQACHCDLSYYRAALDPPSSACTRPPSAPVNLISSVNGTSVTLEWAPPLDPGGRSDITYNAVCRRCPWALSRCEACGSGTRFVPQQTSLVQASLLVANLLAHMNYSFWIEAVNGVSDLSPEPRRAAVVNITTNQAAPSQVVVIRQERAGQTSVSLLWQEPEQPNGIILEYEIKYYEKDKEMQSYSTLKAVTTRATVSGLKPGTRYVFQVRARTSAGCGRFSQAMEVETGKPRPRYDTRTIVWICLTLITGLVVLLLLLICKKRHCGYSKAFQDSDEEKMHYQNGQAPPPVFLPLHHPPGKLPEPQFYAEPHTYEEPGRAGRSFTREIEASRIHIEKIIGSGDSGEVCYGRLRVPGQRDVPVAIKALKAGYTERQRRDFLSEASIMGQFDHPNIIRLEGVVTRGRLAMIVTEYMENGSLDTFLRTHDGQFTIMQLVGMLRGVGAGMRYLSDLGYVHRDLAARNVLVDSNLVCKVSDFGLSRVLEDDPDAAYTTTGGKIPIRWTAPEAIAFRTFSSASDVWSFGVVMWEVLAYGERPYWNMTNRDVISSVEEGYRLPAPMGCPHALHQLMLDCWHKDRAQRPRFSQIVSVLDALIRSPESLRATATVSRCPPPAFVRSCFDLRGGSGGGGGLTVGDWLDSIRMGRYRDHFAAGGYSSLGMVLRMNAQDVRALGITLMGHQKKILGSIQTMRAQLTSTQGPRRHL

[5] = molecular target: T2, Ephrin type-A receptor 8 (Homo sapiens); details: at 10 µM
[6] = molecular target: T3, Ephrin type-B receptor 1 (Homo sapiens) (UniProt P54762); details: at 1 µM
T3 sequence (whole entry): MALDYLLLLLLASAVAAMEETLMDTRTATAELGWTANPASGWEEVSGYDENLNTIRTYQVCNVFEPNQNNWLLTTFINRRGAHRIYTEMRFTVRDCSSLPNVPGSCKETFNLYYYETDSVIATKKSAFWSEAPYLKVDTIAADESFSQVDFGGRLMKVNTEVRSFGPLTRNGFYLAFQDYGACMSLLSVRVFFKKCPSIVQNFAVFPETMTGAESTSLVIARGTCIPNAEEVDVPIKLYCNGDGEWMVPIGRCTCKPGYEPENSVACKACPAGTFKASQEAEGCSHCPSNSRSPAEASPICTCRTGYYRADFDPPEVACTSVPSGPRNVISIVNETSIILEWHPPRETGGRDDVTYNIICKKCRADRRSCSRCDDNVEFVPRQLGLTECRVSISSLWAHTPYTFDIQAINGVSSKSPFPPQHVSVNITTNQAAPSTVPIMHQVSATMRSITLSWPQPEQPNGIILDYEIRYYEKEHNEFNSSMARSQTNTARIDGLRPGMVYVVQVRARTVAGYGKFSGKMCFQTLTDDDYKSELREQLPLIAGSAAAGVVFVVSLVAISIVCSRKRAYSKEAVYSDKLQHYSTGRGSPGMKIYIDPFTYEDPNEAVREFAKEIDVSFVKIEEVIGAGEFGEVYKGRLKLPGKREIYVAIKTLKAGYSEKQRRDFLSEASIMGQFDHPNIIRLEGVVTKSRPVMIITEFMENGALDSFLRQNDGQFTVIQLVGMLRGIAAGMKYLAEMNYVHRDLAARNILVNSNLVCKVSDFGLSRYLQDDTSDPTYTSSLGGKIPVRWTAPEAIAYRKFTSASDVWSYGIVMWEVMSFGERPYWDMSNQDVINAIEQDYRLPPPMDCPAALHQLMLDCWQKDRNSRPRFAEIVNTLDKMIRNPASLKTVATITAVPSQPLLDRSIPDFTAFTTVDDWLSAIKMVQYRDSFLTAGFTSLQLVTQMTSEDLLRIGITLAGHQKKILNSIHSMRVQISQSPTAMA

[7] = molecular target: T4, Ephrin type-B receptor 4 (Homo sapiens) (UniProt P54760); details: at 1 µM
T4 sequence (whole entry): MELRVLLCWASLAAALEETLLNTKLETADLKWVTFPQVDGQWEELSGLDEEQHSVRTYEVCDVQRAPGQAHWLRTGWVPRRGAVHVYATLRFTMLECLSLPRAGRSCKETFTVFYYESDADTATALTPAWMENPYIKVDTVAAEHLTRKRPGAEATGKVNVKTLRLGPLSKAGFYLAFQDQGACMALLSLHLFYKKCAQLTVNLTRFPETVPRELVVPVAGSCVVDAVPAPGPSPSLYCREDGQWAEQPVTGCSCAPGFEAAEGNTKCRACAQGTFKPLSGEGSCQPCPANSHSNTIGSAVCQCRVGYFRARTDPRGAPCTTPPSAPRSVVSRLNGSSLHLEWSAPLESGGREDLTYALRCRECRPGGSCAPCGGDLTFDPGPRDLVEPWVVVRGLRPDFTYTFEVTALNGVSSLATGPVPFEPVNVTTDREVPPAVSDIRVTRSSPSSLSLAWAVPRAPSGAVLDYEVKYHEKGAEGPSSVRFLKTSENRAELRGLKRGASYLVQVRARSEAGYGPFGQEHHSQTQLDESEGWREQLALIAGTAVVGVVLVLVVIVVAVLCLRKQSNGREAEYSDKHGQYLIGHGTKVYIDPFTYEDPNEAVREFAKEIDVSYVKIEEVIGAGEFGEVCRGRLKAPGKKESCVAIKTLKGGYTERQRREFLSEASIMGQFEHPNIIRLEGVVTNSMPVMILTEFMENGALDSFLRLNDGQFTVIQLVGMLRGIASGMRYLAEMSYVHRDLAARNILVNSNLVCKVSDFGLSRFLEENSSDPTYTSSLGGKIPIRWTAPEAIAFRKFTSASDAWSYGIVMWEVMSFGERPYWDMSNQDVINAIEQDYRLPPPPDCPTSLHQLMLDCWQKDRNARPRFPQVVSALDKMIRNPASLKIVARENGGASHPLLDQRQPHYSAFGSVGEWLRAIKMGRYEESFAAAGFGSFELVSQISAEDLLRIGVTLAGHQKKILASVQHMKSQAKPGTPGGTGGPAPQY

[8] = molecular target: T4, Ephrin type-B receptor 4 (Homo sapiens); details: at 10 µM
[9] = molecular target: Receptor tyrosine-protein kinase erbB-4 (Homo sapiens) (UniProt Q15303); details: at 1 µM
Receptor tyrosine-protein kinase erbB-4 (Homo sapiens), sequence (Q15303 whole entry): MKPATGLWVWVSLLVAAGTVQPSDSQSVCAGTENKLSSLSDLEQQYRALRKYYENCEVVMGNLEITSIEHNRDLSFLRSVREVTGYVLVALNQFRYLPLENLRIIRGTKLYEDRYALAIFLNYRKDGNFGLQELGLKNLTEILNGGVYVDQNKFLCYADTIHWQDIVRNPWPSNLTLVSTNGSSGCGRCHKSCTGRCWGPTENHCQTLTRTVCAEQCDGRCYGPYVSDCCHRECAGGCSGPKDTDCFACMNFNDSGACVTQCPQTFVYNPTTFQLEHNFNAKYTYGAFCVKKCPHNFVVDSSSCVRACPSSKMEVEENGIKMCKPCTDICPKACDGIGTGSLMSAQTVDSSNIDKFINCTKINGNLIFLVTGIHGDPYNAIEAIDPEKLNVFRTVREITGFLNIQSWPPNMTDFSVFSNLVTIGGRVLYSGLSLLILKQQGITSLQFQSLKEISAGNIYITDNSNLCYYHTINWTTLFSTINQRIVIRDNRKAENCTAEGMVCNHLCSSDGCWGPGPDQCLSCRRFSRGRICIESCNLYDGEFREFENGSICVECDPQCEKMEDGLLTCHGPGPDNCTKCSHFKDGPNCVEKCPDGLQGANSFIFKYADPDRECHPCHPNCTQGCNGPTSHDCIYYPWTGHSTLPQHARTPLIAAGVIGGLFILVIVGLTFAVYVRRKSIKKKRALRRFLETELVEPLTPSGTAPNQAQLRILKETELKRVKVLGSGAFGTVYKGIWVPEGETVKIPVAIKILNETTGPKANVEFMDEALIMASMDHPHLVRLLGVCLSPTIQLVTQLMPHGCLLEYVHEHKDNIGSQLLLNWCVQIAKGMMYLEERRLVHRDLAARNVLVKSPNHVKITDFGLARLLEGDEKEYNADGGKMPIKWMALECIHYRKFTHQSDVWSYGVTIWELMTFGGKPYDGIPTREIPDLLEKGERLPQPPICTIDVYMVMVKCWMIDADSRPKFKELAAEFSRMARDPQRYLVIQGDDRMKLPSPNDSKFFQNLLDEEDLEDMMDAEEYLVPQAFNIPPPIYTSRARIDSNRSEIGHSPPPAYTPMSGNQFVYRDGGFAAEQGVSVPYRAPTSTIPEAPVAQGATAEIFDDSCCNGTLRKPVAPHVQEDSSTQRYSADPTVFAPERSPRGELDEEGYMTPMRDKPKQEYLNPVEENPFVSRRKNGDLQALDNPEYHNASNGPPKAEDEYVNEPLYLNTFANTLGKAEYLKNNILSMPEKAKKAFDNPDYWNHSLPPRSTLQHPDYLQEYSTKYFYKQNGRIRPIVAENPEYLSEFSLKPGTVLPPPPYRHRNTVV

[10] = molecular target: Receptor tyrosine-protein kinase erbB-4 (Homo sapiens) (UniProt Q15303); details: at 10 µM
[11] = molecular target: Focal adhesion kinase 1 (Homo sapiens) (UniProt Q05397); details: at 1 µM
Focal adhesion kinase 1 (Homo sapiens), sequence (Q05397 2-1052 limits assumed): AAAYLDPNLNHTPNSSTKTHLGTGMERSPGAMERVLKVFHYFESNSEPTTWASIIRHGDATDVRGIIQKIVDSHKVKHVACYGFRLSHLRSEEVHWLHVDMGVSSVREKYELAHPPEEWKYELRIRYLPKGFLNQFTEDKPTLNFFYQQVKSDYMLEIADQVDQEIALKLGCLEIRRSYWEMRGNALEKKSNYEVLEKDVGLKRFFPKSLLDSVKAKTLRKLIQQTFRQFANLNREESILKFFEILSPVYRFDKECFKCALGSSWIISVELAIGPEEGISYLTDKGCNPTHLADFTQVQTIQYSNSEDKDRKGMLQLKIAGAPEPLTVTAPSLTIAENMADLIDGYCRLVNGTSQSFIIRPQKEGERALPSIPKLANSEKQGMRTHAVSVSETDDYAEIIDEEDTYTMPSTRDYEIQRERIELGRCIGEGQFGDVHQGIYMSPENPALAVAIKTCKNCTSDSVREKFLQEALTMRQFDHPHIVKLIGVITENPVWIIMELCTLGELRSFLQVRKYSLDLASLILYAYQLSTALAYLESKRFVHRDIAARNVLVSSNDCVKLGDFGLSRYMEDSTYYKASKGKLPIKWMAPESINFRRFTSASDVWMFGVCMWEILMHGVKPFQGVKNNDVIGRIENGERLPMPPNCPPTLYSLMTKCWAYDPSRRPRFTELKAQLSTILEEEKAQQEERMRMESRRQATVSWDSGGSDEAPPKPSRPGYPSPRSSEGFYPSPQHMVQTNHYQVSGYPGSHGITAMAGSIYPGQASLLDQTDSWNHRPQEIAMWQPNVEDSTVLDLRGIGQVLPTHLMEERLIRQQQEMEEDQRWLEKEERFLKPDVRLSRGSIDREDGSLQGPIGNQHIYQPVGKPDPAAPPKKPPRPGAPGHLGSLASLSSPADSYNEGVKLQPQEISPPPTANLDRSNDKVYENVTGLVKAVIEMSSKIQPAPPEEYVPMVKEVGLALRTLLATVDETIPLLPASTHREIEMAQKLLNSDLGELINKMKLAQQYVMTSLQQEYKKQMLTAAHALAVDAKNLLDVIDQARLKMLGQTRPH

[12] = molecular target: Ephrin type-A receptor 5 (Homo sapiens) (UniProt P54756); details: at 1 µM
Ephrin type-A receptor 5 (Homo sapiens), sequence (P54756 whole entry): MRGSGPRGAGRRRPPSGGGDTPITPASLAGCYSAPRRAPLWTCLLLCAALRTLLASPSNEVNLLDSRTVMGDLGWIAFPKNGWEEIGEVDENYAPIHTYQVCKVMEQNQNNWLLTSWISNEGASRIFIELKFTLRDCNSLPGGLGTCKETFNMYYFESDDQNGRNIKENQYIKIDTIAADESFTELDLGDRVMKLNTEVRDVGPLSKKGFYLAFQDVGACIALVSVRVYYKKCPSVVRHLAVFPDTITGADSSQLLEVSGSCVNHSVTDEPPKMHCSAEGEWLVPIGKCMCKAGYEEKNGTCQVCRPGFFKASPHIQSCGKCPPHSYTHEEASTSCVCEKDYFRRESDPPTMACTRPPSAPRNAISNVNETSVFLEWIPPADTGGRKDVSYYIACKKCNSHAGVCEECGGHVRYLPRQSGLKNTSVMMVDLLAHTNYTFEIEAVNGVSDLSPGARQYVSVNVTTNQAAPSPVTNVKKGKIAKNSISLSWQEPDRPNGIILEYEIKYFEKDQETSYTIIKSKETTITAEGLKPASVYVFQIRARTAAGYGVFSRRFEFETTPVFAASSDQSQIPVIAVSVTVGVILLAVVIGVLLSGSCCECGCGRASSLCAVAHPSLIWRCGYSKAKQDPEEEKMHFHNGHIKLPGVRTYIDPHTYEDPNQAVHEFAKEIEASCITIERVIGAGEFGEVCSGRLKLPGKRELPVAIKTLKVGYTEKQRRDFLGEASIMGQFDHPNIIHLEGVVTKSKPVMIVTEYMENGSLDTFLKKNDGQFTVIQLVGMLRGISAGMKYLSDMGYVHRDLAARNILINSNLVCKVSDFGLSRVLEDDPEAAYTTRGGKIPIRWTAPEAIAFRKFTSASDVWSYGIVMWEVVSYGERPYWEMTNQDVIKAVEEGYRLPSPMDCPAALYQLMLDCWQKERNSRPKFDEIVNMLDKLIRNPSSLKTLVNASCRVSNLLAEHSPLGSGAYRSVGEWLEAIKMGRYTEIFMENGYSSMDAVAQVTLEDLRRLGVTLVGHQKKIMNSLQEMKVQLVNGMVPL

[13] = molecular target: Ephrin type-A receptor 5 (Homo sapiens) (UniProt P54756); details: at 10 µM
[14] = molecular target: T3, Ephrin type-B receptor 1 (Homo sapiens); details: at 10 µM
[15] = molecular target: T5, Ephrin type-B receptor 3 (Homo sapiens) (UniProt P54753); details: at 10 µM
T5 sequence (whole entry): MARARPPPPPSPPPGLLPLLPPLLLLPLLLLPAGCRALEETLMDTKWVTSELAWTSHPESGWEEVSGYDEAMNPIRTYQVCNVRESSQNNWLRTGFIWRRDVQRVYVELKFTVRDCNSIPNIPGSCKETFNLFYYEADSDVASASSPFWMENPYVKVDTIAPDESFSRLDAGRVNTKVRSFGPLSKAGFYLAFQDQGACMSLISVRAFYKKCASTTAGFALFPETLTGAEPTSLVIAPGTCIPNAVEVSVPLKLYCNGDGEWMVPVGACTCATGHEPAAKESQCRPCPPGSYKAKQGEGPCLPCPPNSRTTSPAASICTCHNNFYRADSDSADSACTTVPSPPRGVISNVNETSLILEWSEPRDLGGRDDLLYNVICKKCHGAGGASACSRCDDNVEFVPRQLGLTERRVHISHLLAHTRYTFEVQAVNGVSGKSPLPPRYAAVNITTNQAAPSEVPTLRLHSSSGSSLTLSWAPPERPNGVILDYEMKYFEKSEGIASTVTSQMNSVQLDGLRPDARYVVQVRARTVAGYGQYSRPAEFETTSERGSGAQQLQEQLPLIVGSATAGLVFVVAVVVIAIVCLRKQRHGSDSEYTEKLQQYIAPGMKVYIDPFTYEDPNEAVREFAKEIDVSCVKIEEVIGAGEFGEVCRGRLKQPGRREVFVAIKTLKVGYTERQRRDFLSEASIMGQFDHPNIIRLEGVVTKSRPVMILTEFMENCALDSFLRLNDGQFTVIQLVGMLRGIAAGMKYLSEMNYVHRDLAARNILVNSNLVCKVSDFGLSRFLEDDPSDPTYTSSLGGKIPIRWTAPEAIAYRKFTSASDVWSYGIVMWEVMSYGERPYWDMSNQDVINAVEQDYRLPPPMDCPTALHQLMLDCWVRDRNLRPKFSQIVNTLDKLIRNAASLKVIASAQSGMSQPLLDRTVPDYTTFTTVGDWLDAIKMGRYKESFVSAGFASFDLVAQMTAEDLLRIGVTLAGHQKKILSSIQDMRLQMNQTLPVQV

[16] = molecular target: Ephrin type-A receptor 4 (Homo sapiens) (UniProt P54764); details: at 10 µM

| SMILES | residual activity [1] [%] | residual activity [2] [%] | residual activity [3] [%] | residual activity [4] [%] | residual activity [5] [%] | residual activity [6] [%] | residual activity [7] [%] | residual activity [8] [%] | residual activity [9] [%] | residual activity [10] [%] | residual activity [11] [%] | residual activity [12] [%] | residual activity [13] [%] | residual activity [14] [%] | residual activity [15] [%] | residual activity [16] [%] |
| --- | --- | --- | --- | --- | --- | --- | --- | --- | --- | --- | --- | --- | --- | --- | --- | --- |
| Cn1sc(=O)n(Cc2ccccc2)c1=O | 86 | 86 | 86 | 87 | 84 | 90 | 87 | 80 | 87 | 98 | 95 | – | – | – | – | – |
| COc1cc2nccc(Oc3ccc(NC(=S)NC(=O)c4ccccc4C)cc3)c2cc1OC | 67 | 90 | 56 | 75 | 49 | 86 | – | – | 85 | 67 | – | 91 | 53 | 70 | 129 | – |
| O=C(O)/C=C/c1cc(Br)c(Br)c(Br)c1Br | 79 | 109 | 92 | 100 | 99 | 101 | 105 | 90 | 59 | 45 | 98 | – | – | 89 | – | – |
| Nc1ncnc2c1cnn2-c1ccccc1 | 84 | 102 | 97 | 100 | 95 | – | 95 | 102 | – | – | 137 | – | 88 | – | – | 97 |
